Some of the results follow. How many sequences the whole screen found active is unknown.
B1: VH:VL chains; a variant is named by its letters at X, in order (parent)
chain 1: QVQLVQSGAEVKKPGASVKVSCKASGYTFTDYXMHWVRQAPGQGLEWMGXVNPNXXXTTYNQKFEGRVTMTTDTSTSTAYMELRSLRSDDTAVYYCARXNXLDXWGQGTTVTVSS
chain 2: DIQMTQSPSSLSASVGDRVTITCSVSSSVSSIYLHWYQQKPGKAPKLLIYSTSNLASGVPSRFSGSGSGTDFTLTISSLQPEDFATYYCQVYSGYPLTFGGGTKVEIK

Variants of: B1
Assay: yeast display scFab, FACS + sequencing
Details: with MET
Summary of the method: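 Round-3 sorted and input populations from a heavy-chain CDR mutant scFab yeast library were deep sequenced in two replicates. Sorting used FACS on cells labelled for 3 h at room temperature with 1 nM HGFR-Fc and anti-Myc in PBSB with 1% milk, keeping the top 50% antigen-positive cells. Any sequence seen in both antigen-positive samples was called a binder, while one seen only in the input was called a non-binder.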

| Variant | antigen binding call |
| --- | --- |
| DRGGDDVV | no binding |
| YRARSAGY | binds |
| DREEGAVY | no binding |
| SEARSAVY | no binding |
| YRTKGAVY | binds |
| YRTRSAVY | binds |
| YRARSAVY | binds |
| SEREADWF | no binding |
| VAGTGDWF | no binding |
| AETKGDGA | no binding |
| DGGRSAVF | no binding |
| FREGSAVA | no binding |
| FRRTDFVA | no binding |
| ARRGSDLA | no binding |
| FRRGDAVA | binds |
| FRRGSAVA | binds |
| FRRGSALA | binds |
| DRRGDAVA | no binding |
| DGGTNDGA | no binding |
| DAAGADWY | no binding |
| YRKGGSWS | binds |
| AAAGGSWS | no binding |
| YRARGSWS | binds |

| Variant | antigen binding call |
| --- | --- |
| DRKGGDWS | no binding |
| VRTEDSWS | no binding |
| YRGRSSWS | binds |
| YRAAGSWS | binds |
| VAEKGDGA | no binding |
| YAEGGYGV chain 1 V68I | no binding |
| DTTGSDWY | no binding |
| VEGGGDVA | no binding |
| SEARSDWF | no binding |
| VAGTGDAA | no binding |
| SATTDSVD | no binding |
| SEARSAWS | no binding |
| YRARSAWS | binds |
| VEKGGDVS | no binding |
| VRARGDVS | binds |
| YRKKTDWS | no binding |
| SEARSSWS | no binding |
| YRARSSWS | binds |
| YRAEGAWS | binds |
| VRAGGDVF | no binding |
| FAEGDDVA | no binding |
| ATTGGDGV | no binding |
| VGGTGSGY | no binding |

| Variant | antigen binding call |
| --- | --- |
| VTEGGDVY | no binding |
| VEKGGDAA | no binding |
| VTERDDAV | no binding |
| YAATADSS | no binding |
| DAATADSS | no binding |
| VAATADSS | binds |
| YRARGAAS | binds |
| YRARGSVS | binds |
| YRARGAVS | binds |
| YAEESDGS | no binding |
| STGEDDVY | no binding |
| DEEEGSAA | no binding |
| YRARGAWS | binds |
| YKARGAWS | binds |
| YRARGAGS | binds |
| YEEGTDWY | no binding |
| DREEGDGV | no binding |
| DEAGTAVA | no binding |
| VAGRSFGS | no binding |
| VKRRDSGD | no binding |
| VRGRAAGD | binds |
| VRAGDSLS | no binding |
| ARRGGSGS | no binding |

| Variant | antigen binding call |
| --- | --- |
| VKRGSSGD | binds |
| VRGRDYGD | no binding |
| VERGGFGS | no binding |
| AKGTASGD | no binding |
| VRRGGSGS | binds |
| VRGRSSGS | binds |
| VRTGAVGD | no binding |
| VEKEGDAD | no binding |
| VKEKGDWV | no binding |
| DARGGDAA | no binding |
| VAATASWV | no binding |
| SEARSDGS | no binding |
| VTGTGDAD | no binding |
| VRERGDGS | no binding |
| VRGRSAWS | binds |
| VRAGGSGD | binds |
| VRERGAGS | binds |
| DRGRDAWS | no binding |
| VRERGDAS | no binding |
| VRTEDDWS | no binding |
| VRRGGSGD | binds |
| SREAADWA | no binding |
| SEARSDWA | no binding |

| Variant | antigen binding call |
| --- | --- |
| AARADSGY | no binding |
| VAATAAGA | no binding |
| DKTKGDWV | no binding |
| VRAGADGV | no binding |
| VRRGSAGD | binds |
| VRAGDDGS | no binding |
| VEGTSSGD | no binding |
| VRAGAAGS | binds |
| ARRGSAVS | no binding |
| VTTKSAGD | no binding |
| VRRGSSGD | binds |
| VRAGAAGV | no binding |
| VRRGSAGS | binds |
| DKGEGAGV | no binding |
| STAESDVA | no binding |
| VRRGSASD | binds |
| YRRGGSGD | binds |
| VRRAADSD | no binding |
| VRRETVSD | no binding |
| SAGEGDVF | no binding |
| FTGRAAAV | no binding |
| DRGRGSAD | binds |
| VKAGASAD | no binding |

| Variant | antigen binding call |
| --- | --- |
| FKGRGAAV | binds |
| FRGRASAD | binds |
| VKEGGSAD | no binding |
| VKGRGSAD | binds |
| FKGRGFVV | no binding |
| DEGGTSAD | no binding |
| DTGTSAAF | no binding |
| STGEADAS | no binding |
| YAEESDWV | no binding |
| ATGGAAGD | no binding |
| VGGTSDGA | no binding |
| FAGRGSAD | binds |
| FAGRGSSD | no binding |
| VKGRGVVD | binds |
| FTGRGSAD | no binding |
| FKGRGSAD | binds |
| VKTKGVVD | no binding |
| VAGRGVGD | no binding |
| FKGRGAAD | binds |
